In PubChem BioAssay one finds inhibition data, which are given here for 40 molecules.

Unmarked numbers belong to inactive results. Active and inactive are the calls of the source. Rule as the data show it, unless noted: active = inhibition above about 28%; inactive = the rest.

Tested on in one test: not listed separately
The experiment in a line: StAR promoter reporter inhibitors, counter-screen for LRH-1 inverse agonist project, cell-based, luminescence, high throughput (AID 651611). Particulars: StAR promoter luciferase reporter counterscreen, at 3.6 µM, stronger effect = higher value.
Turning to `COC(=O)c1ccc(N2CCCCC2)c(NC(=O)c2ccco2)c1`, the inhibition is 9.72%.
Same read-out and setting: as for `Cc1ccc(Nc2nc(-c3cccnc3)nc3ccccc23)cc1`, the figure is 36.1% (active).
Still for that read-out and setting: the value for `Cc1ccc(C(O)(C(=O)NN(C(=O)c2ccccc2)c2ccccc2)c2ccc(C)cc2)cc1` was 8.63%; that for `CC(=O)COc1ccc2c(-c3cccc([N+](=O)[O-])c3)cc(=O)oc2c1` was 7.05%; that for `O=C(Sc1cccc2cccnc12)c1ccccc1Br` was 86.8% (active).
The same measure, in the same setting: the value for `ClCc1ncc(-c2ccc(Cl)cc2)o1` was 15.7%; that for `O=C(Cn1nnc2ccccc2c1=O)Nc1ccc2c(c1)CCC2` was -34.8%; that for `C=CC[n+]1c(-c2ccc(Cl)cc2Cl)csc1Nc1c(C)n(C)n(-c2ccccc2)c1=O` was 10.3%.
With `CCn1c(=O)oc2cc(NC(=O)CCl)ccc21`, the inhibition was 44.4% (active).
Same read-out and setting: the value for `O=C(Cn1ncc(Cl)c(Cl)c1=O)Nc1ccc2c(c1)OCO2` was -10.7%; that for `COc1ccc(-c2nc(C(N)=O)c3[nH]c(=O)n(-c4cccc(Cl)c4)c3n2)cc1OC` was 20.8%; that for `Cc1ccccc1-c1nnc(SCC(=O)Nc2cccc(C)c2C)o1` was -7.62%.
Still for that read-out and setting: as for `CCCc1cc(=O)oc2cc(OCC(=O)NCCc3c[nH]c4ccc(OC)cc34)ccc12`, the figure is 6.12%; as for `CCCc1cc(=O)oc2cc(C)cc(OCC(=O)NC3CC3)c12`, 2.08%.
As to `O=C(c1ccccc1)c1cc(-c2ccccn2)c(N2CCOCC2)s1`, the inhibition was -8.68%.
The same measure, in the same setting: as for `CCc1c(O)nc(SCC(=O)Nc2ccccc2C)n(-c2ccc(C)cc2)c1=O`, the figure is 14.4%; as for `CC1CCCC(C)N1C(=O)COC(=O)Cc1ccc(Cl)cc1` (stereo not given), -5.45%.
Same read-out and setting: as for `O=[N+]([O-])c1ccc(-n2cnc3ccccc32)c([N+](=O)[O-])c1`, the figure is 17.6%; as for `CCOc1cc2c(cc1OCC)C(c1ccc(OC)cc1)N(c1ccccc1)C(=O)C2` (stereo not given), -4.63%.
Same read-out and setting: the value for `C=CCn1c(SCC(=O)Nc2ccccc2C)nc(O)cc1=O` was 9.34%; that for `COc1ccc(CCNC(=O)COC(=O)C23CC4CC(CC(C4)C2)C3)cc1` was 17.5%; that for `Cc1onc(-c2c(F)cccc2Cl)c1C(=O)c1ccccc1O` was 7.24%.
As for `O=C(CCl)Nc1cccc(Oc2cnccn2)c1`, the inhibition was 37.1% (active).
Still for that read-out and setting: as for `O=C(CSc1nnc(CNC(=O)c2c(F)cccc2F)o1)Nc1ccc2c(c1)OCCO2`, the figure is 9.56%; as for `O=C(NCc1cccnc1)c1cccn2c(=O)c3sccc3nc12`, 17.9%.
Same read-out and setting: as for `COc1ccc(N2CC(C(=O)N/N=C/c3ccc(C)cc3)CC2=O)cc1` (stereo not given), the figure is 40.7% (active); as for `Cc1cc(/C=N/NC(N)=S)c(C)n1-c1ccc(Cl)c(Cl)c1`, 7.41%.
On the same count and under the same terms, the value for `O=C1c2cc(F)ccc2-n2c1nc1ccccc1c2=O` was 50.5% (active); that for `Cn1cccc1C(=O)OCC(=O)NCCCc1ccccc1` was 3.25%; that for `COc1ccc(-n2c(/C=C(\C)O)nc(=O)c3c(C)cc(C)nc32)cc1` was 12.9%.
Consider `Cc1ccc(C(=O)Nc2sc3c(c2C(=O)O)CCCCC3)o1`, for which the inhibition was 12.2%.
Same read-out and setting: the value for `COc1ccc(CCNC(=O)COC(=O)c2cccn2C)cc1` was 19%; that for `CCCN(CC(=O)Nc1ccc(C(N)=O)cc1)CC(=O)Nc1ccccc1C` was 15.3%; that for `CN1CCN(c2ccc(S(=O)(=O)N3CCCCC3)cc2NC(=O)COc2ccc([N+](=O)[O-])cc2)CC1` was 2.36%.
Still for that read-out and setting: as for `CC(O)(c1cccnc1)c1nc(-c2cccc(C#N)c2)cs1` (stereo not given), the figure is 5.87%; as for `CN1CCN(/N=C/c2nc(-c3cccc([N+](=O)[O-])c3)n3ccccc23)CC1`, -4.33%; as for `COC(=O)c1ccc(NC(=O)CN2CCN(c3ccc(Cl)cc3)CC2)cc1`, -0.66%.
On the same count and under the same terms, as for `Cc1c(NC(=O)c2cc(-c3cccs3)nc3ccccc23)c(=O)n(-c2ccccc2)n1C`, the figure is 47% (active).
For `COc1ccc(CCNC(=O)CN2C(=O)NC3(CCCCC3)C2=O)cc1`, the inhibition was 11%.
Same read-out and setting: the value for `C#CCN(C[C@@H]1[C@@H](OC(=O)NCc2ccc(OC)c(OC)c2)[C@@H](OC(=O)NCc2ccc(OC)c(OC)c2)CN(C(=O)OC(C)C)N1C(=O)OC(C)C)S(=O)(=O)c1ccc(C)cc1` was 1.68%.

In another test the target is Nuclear receptor subfamily 5 group A member 2 (Homo sapiens) (UniProt O00482). The experiment in a line: NR5A2 activity suppression in reporter cells – cell-based, luminescence, confirmation (AID 651613; in the data active = inhibition above about 42%;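 also: HEK293T cells co-transfected with LRH-1 and StAR promoter luciferase reporter; 0% = vehicle wells and 100% = parental cells lacking receptor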). Particulars: cell-based LRH-1 luciferase reporter, inverse agonism; at 3.6 µM; stronger effect = higher value. Background: In a reporter assay the amount or activity of a reporter protein is the signal.
Nuclear receptor subfamily 5 group A member 2 (Homo sapiens), sequence (O00482 whole entry, looked up): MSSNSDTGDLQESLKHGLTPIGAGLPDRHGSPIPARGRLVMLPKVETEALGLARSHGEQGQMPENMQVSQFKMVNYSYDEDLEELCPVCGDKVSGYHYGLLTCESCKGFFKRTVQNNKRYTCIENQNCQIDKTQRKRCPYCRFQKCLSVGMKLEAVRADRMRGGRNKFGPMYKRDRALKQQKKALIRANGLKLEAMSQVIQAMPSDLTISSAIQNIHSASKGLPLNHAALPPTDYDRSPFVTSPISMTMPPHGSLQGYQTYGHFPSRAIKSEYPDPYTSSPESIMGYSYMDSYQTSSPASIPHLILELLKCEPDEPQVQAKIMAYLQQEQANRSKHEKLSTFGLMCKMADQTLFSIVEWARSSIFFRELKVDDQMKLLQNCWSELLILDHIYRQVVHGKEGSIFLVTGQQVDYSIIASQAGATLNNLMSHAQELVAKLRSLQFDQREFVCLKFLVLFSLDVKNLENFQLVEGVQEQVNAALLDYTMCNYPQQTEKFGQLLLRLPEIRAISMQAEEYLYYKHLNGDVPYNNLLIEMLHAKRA
Take `COC(=O)c1ccc(N2CCCCC2)c(NC(=O)c2ccco2)c1`: the inhibition is 55.3% (active).
Still for that read-out and setting: the value for `Cc1ccc(Nc2nc(-c3cccnc3)nc3ccccc23)cc1` was 54.1% (active); that for `Cc1ccc(C(O)(C(=O)NN(C(=O)c2ccccc2)c2ccccc2)c2ccc(C)cc2)cc1` was 65.8% (active); that for `CC(=O)COc1ccc2c(-c3cccc([N+](=O)[O-])c3)cc(=O)oc2c1` was 67.2% (active).
The same measure, in the same setting: the value for `O=C(Sc1cccc2cccnc12)c1ccccc1Br` was 92.1% (active); that for `ClCc1ncc(-c2ccc(Cl)cc2)o1` was 70% (active); that for `O=C(Cn1nnc2ccccc2c1=O)Nc1ccc2c(c1)CCC2` was 20.8%.
For the molecule `C=CC[n+]1c(-c2ccc(Cl)cc2Cl)csc1Nc1c(C)n(C)n(-c2ccccc2)c1=O`, the inhibition is 58.7% (active).
On the same count and under the same terms, as for `CCn1c(=O)oc2cc(NC(=O)CCl)ccc21`, the figure is 64.4% (active); as for `O=C(Cn1ncc(Cl)c(Cl)c1=O)Nc1ccc2c(c1)OCO2`, 38.1%; as for `COc1ccc(-c2nc(C(N)=O)c3[nH]c(=O)n(-c4cccc(Cl)c4)c3n2)cc1OC`, 57.3% (active).
The same measure, in the same setting: as for `Cc1ccccc1-c1nnc(SCC(=O)Nc2cccc(C)c2C)o1`, the figure is 24.8%.
Still for that read-out and setting: the value for `CCCc1cc(=O)oc2cc(OCC(=O)NCCc3c[nH]c4ccc(OC)cc34)ccc12` was 28.9%.
As for `CCCc1cc(=O)oc2cc(C)cc(OCC(=O)NC3CC3)c12`, the inhibition is 59.5% (active).
Take `O=C(c1ccccc1)c1cc(-c2ccccn2)c(N2CCOCC2)s1`: the inhibition was 68.3% (active).
`CCc1c(O)nc(SCC(=O)Nc2ccccc2C)n(-c2ccc(C)cc2)c1=O`: the inhibition was 56.4% (active).
The same measure, in the same setting: the value for `CC1CCCC(C)N1C(=O)COC(=O)Cc1ccc(Cl)cc1` (stereo not given) was 51.2% (active).
With `O=[N+]([O-])c1ccc(-n2cnc3ccccc32)c([N+](=O)[O-])c1`, the inhibition is 54.7% (active).
For `CCOc1cc2c(cc1OCC)C(c1ccc(OC)cc1)N(c1ccccc1)C(=O)C2` (stereo not given), the inhibition is 3.16%.
Take `C=CCn1c(SCC(=O)Nc2ccccc2C)nc(O)cc1=O`: the inhibition was 57.8% (active).
Turning to `COc1ccc(CCNC(=O)COC(=O)C23CC4CC(CC(C4)C2)C3)cc1`, the inhibition was 57% (active).
Still for that read-out and setting: as for `Cc1onc(-c2c(F)cccc2Cl)c1C(=O)c1ccccc1O`, the figure is 51.3% (active); as for `O=C(CCl)Nc1cccc(Oc2cnccn2)c1`, 69% (active).
For `O=C(CSc1nnc(CNC(=O)c2c(F)cccc2F)o1)Nc1ccc2c(c1)OCCO2`, the inhibition was 44.6% (active).
`O=C(NCc1cccnc1)c1cccn2c(=O)c3sccc3nc12`: the inhibition is 34.3%.
Same read-out and setting: as for `COc1ccc(N2CC(C(=O)N/N=C/c3ccc(C)cc3)CC2=O)cc1` (stereo not given), the figure is 40%; as for `Cc1cc(/C=N/NC(N)=S)c(C)n1-c1ccc(Cl)c(Cl)c1`, 44.5% (active); as for `O=C1c2cc(F)ccc2-n2c1nc1ccccc1c2=O`, 72.4% (active).
On the same count and under the same terms, the value for `Cn1cccc1C(=O)OCC(=O)NCCCc1ccccc1` was 54% (active); that for `COc1ccc(-n2c(/C=C(\C)O)nc(=O)c3c(C)cc(C)nc32)cc1` was 51.8% (active); that for `Cc1ccc(C(=O)Nc2sc3c(c2C(=O)O)CCCCC3)o1` was 34.3%.
The same measure, in the same setting: as for `COc1ccc(CCNC(=O)COC(=O)c2cccn2C)cc1`, the figure is 42.9% (active); as for `CCCN(CC(=O)Nc1ccc(C(N)=O)cc1)CC(=O)Nc1ccccc1C`, 55.4% (active).
Take `CN1CCN(c2ccc(S(=O)(=O)N3CCCCC3)cc2NC(=O)COc2ccc([N+](=O)[O-])cc2)CC1`: the inhibition was 59.6% (active).
Still for that read-out and setting: the value for `CC(O)(c1cccnc1)c1nc(-c2cccc(C#N)c2)cs1` (stereo not given) was 53.4% (active); that for `CN1CCN(/N=C/c2nc(-c3cccc([N+](=O)[O-])c3)n3ccccc23)CC1` was 38.9%; that for `COC(=O)c1ccc(NC(=O)CN2CCN(c3ccc(Cl)cc3)CC2)cc1` was 52.3% (active).
In the case of `Cc1c(NC(=O)c2cc(-c3cccs3)nc3ccccc23)c(=O)n(-c2ccccc2)n1C`, the inhibition was 33.5%.
With `COc1ccc(CCNC(=O)CN2C(=O)NC3(CCCCC3)C2=O)cc1`, the inhibition was 53.9% (active).
The same measure, in the same setting: as for `C#CCN(C[C@@H]1[C@@H](OC(=O)NCc2ccc(OC)c(OC)c2)[C@@H](OC(=O)NCc2ccc(OC)c(OC)c2)CN(C(=O)OC(C)C)N1C(=O)OC(C)C)S(=O)(=O)c1ccc(C)cc1`, the figure is 35.2%.

By inhibition is commonly meant the drop in the measured response relative to a control, in per cent.
